Laboratory results: PubChem BioAssay
Several values for one entry are separate records, joined by “and”; a condition that tells them apart may be missing. Identical values can stand only once. Records with an inconclusive call do not appear. A structure can be active in one record and inactive in another. Activity calls are given as the source filed them.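 Rule for the calls, unless noted: active = normalized viability below 100% at a tested concentration; inactive = the rest.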

Key:
[1] = viability loss in pontine glioma line – cell-based, SU-DIPG-XXV, MIPE5.0, CellTiter-Glo, qHTS, dose response (AID 1347065; cut-off not given, nearly all actives have AC50 up to about 26 µM;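 note: cells exposed to compound for 48 hours before ATP readout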); settings: CellTiter-Glo ATP luminescence
[2] = JHH-DIPG-1 glioma cell viability, MIPE5.0 library, CellTiter-Glo luminescence, qHTS (AID 1347067; cut-off not given, nearly all actives have AC50 up to about 26 µM;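 note: cells exposed to compound for 48 hours before readout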); settings: JHH-DIPG-1 glioma viability, CellTiter-Glo ATP luminescence
[3] = SU-DIPG-XXV glioma cell viability, MIPE5.0 library, qHTS (AID 1347068; cut-off not given, nearly all actives have IC50 up to about 30 µM)
[4] = SU-DIPG-VI glioma cell viability, MIPE4.0 library, CellTiter-Glo luminescence, qHTS (AID 1347066; cut-off not given, nearly all actives have AC50 up to about 30 µM;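 note: cells exposed to compound for 48 hours before readout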); settings: CellTiter-Glo ATP luminescence
[5] = modifiers of HSF1 nuclear foci, imaging, Selleck Cancer Library (AID 1347162; in the data active = plate-normalised HSF1 focus index below about 0.46); settings: human cells, at 10 µM; SSMD: measured here: HSF1 foci SSMD mean; cell count: measured here: cell number; plate-normalised HSF1 focus index: stronger effect = lower value
[6] = ovarian cancer cell viability with rucaparib, profiling panel, oncology-focused library, rucaparib conditional (AID 1508598); settings: patient-derived ovarian cancer cells, CellTiter-Glo viability, 144 h, stronger effect = lower value
[7] = target: NAD(+) hydrolase SARM1 (Homo sapiens) (UniProt Q6SZW1); test: SARM1 TIR NADase inhibitors, cell lysate, NAD-Glo luminescence (AID 1508614;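 active = compound whose remaining NAD level is above about 45 nM, limit read from the data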;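 note: higher remaining NAD means stronger inhibition of SARM1 NADase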); settings: SAM-TIR HEK293T lysate NADase, at 1 µM, stronger effect = higher value
NAD(+) hydrolase SARM1 (Homo sapiens), sequence (Q6SZW1 whole entry, looked up): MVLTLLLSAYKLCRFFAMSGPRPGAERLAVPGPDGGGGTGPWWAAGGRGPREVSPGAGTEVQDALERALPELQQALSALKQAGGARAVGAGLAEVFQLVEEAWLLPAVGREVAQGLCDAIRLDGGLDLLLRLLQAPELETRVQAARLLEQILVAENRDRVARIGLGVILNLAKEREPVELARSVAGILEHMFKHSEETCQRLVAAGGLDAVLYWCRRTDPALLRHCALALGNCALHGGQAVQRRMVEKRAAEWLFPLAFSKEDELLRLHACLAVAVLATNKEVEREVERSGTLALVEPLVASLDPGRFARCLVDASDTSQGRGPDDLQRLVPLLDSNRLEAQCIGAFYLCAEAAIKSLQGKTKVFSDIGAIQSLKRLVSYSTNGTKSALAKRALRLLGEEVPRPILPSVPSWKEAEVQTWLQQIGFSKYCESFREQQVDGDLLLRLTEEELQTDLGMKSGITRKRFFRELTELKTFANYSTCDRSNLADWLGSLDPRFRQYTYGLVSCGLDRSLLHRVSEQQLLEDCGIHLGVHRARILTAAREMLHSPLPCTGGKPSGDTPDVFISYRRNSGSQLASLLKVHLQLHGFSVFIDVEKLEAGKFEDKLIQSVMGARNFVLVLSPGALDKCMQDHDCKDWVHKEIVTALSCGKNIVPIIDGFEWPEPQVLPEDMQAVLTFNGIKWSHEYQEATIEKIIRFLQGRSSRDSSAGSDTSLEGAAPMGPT

[8] = viability rescue of complex I mutant cybrids, primary screen, cell-based, galactose medium, ATP luminescence (AID 1645843;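 active = z-score of at least 1.8 in each of two replicates, scored against plate mean and spread of sample wells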;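 note: positive z means more ATP and so rescue of galactose-driven cybrid death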); settings: complex I mutant cybrid cells, 72 h, stronger effect = higher value
[9] = sensitizers of A549 cells to miR-34 induction, primary screen, imaging, A549 dox-inducible miR-34, nuclei and caspase counts (AID 1347080;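 active = compounds whose cell count with miR-34 switched on is under 0.7 times the count with it off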); settings: A549 miR-34 inducible, Hoechst nuclei count, 48 h
[10] = survival rescue of mitochondrial mutant cells in low glucose, primary screen, MELAS cybrids, Rieske KO mouse fibroblasts, CellTiter-Glo (AID 1508586;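 active = mean z-score across replicates of 1.96 or higher in either the MELAS or the Rieske mutant cell line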;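 note: z relative to plate mean and SD of compound and empty wells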)
[11] = phospholipid biosynthesis inhibitors in animal cells, primary screen, cell-based, LOPAC library, screen 4 (AID 1347384; call rule not given here); settings: phospholipid biosynthesis inhibition screen, at 10 µM
[12] = target: Mitogen-activated protein kinase 7 (Homo sapiens) (UniProt Q13164); test: ERK5 transactivation activators in reporter cells, primary screen, cell-based, HTS (AID 1508626;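 active = luciferase signal above three times the same-plate solvent-only control wells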;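 note: luciferase driven by Gal4-ERK5 fusion binding five Gal4 sites before minimal TATA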); settings: HeLa Gal4-ERK5 transactivation, 18 h, at 5 µM, stronger effect = higher value
Mitogen-activated protein kinase 7 (Homo sapiens), sequence (Q13164 whole entry, looked up, the tested form may be a part): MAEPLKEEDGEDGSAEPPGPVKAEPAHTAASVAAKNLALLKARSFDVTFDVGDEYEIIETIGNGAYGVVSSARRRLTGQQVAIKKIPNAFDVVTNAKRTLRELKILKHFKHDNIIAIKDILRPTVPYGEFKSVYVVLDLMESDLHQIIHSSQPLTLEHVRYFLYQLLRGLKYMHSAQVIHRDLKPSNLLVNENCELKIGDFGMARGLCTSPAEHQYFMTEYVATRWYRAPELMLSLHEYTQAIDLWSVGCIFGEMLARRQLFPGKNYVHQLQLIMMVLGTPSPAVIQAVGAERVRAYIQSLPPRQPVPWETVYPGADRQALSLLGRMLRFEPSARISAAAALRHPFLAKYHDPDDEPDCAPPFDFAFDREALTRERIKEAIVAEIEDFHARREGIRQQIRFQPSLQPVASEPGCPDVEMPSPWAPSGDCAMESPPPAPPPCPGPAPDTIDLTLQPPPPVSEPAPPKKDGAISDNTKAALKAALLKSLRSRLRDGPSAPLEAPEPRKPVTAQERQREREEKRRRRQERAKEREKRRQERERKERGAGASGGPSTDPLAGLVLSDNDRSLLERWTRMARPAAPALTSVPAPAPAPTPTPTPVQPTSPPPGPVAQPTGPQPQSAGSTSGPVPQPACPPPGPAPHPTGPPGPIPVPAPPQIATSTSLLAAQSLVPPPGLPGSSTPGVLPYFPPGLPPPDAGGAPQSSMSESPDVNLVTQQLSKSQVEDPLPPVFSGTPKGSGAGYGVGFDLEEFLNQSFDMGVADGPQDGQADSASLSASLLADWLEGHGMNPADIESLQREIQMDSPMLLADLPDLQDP

[13] = stronger effect = lower value, cell number ratio, induced over uninduced
[14] = measured here: relative caspase fold change +Dox/-Dox
[15] = measured here: total cells with miR-34 induction, stronger effect = lower value
[16] = measured here: total cells without miR-34 induction
[17] = MELAS cybrid survival, CellTiter-Glo 48 h, stronger effect = higher value
[18] = Rieske KO mouse fibroblast survival, CellTiter-Glo 72 h

With `Cc1ccsc1C(=CCCN1CCC[C@@H](C(=O)O)C1)c1sccc1C` the outcome [1] was “inactive”, the outcome [2] was “inactive” and the outcome [3] was “inactive”.
With `Cc1ccc(NC(=O)c2ccc(CN3CCN(C)CC3)cc2)cc1Nc1nccc(-c2cccnc2)n1` the AC50 [1] was 23.5 µM (active), the outcome [4] was “inactive” and the SSMD [5] was 2.47. The cell count [5] was 6720, the plate-normalised HSF1 focus index [5] was 1.13 (inactive) and the viability ([6]; at 0.000305 µM, OCI-C5x cells, with rucaparib 10 µM, 100% = cells with rucaparib alone) was 112% (inactive) and 107% (inactive). The viability ([6]; at 0.000305 µM, OCI-C5x cells, without rucaparib) was 107% (inactive) and 98.4% (active), the viability ([6]; at 0.000305 µM, OCI-P5x cells, with rucaparib 20 µM, 100% = cells with rucaparib alone) was 97.9% (active) and 85.2% (active) and the viability ([6]; at 0.000305 µM, OCI-P5x cells, without rucaparib) was 98.1% (active) and 85.5% (active). The viability ([6]; at 0.00122 µM, OCI-C5x cells, with rucaparib 10 µM, 100% = cells with rucaparib alone) was 109% (inactive) and 103% (inactive), the viability ([6]; at 0.00122 µM, OCI-C5x cells, without rucaparib) was 106% (inactive) and 98.3% (active) and the viability ([6]; at 0.00122 µM, OCI-P5x cells, with rucaparib 20 µM, 100% = cells with rucaparib alone) was 95.4% (active) and 92.7% (active). The viability ([6]; at 0.00122 µM, OCI-P5x cells, without rucaparib) was 96.8% (active) and 89.4% (active), the viability ([6]; at 0.00488 µM, OCI-C5x cells, with rucaparib 10 µM, 100% = cells with rucaparib alone) was 113% (inactive) and 114% (inactive) and the viability ([6]; at 0.00488 µM, OCI-C5x cells, without rucaparib) was 108% (inactive) and 102% (inactive). The viability ([6]; at 0.00488 µM, OCI-P5x cells, with rucaparib 20 µM, 100% = cells with rucaparib alone) was 92.2% (active) and 93.1% (active), the viability ([6]; at 0.00488 µM, OCI-P5x cells, without rucaparib) was 99.4% (active) and 94.5% (active) and the viability ([6]; at 0.0195 µM, OCI-C5x cells, with rucaparib 10 µM, 100% = cells with rucaparib alone) was 120% (inactive) and 104% (inactive). The viability ([6]; at 0.0195 µM, OCI-C5x cells, without rucaparib) was 112% (inactive) and 98.4% (active), the viability ([6]; at 0.0195 µM, OCI-P5x cells, with rucaparib 20 µM, 100% = cells with rucaparib alone) was 94.9% (active) and 104% (inactive) and the viability ([6]; at 0.0195 µM, OCI-P5x cells, without rucaparib) was 95% (active) and 94.1% (active). The viability ([6]; at 0.0781 µM, OCI-C5x cells, with rucaparib 10 µM, 100% = cells with rucaparib alone) was 123% (inactive) and 97.7% (active), the viability ([6]; at 0.0781 µM, OCI-C5x cells, without rucaparib) was 115% (inactive) and 101% (inactive) and the viability ([6]; at 0.0781 µM, OCI-P5x cells, with rucaparib 20 µM, 100% = cells with rucaparib alone) was 95% (active) and 100% (inactive). For the same compound, the viability ([6]; at 0.0781 µM, OCI-P5x cells, without rucaparib) was 96.1% (active) and 97.9% (active), the viability ([6]; at 0.313 µM, OCI-C5x cells, with rucaparib 10 µM, 100% = cells with rucaparib alone) was 120% (inactive) and 104% (inactive) and the viability ([6]; at 0.313 µM, OCI-C5x cells, without rucaparib) was 110% (inactive) and 103% (inactive). For the same compound, the viability ([6]; at 0.313 µM, OCI-P5x cells, with rucaparib 20 µM, 100% = cells with rucaparib alone) was 100% (inactive) and 103% (inactive), the viability ([6]; at 0.313 µM, OCI-P5x cells, without rucaparib) was 96.2% (active) and 101% (inactive) and the viability ([6]; at 1.25 µM, OCI-C5x cells, with rucaparib 10 µM, 100% = cells with rucaparib alone) was 118% (inactive) and 105% (inactive). For the same compound, the viability ([6]; at 1.25 µM, OCI-C5x cells, without rucaparib) was 115% (inactive) and 106% (inactive), the viability ([6]; at 1.25 µM, OCI-P5x cells, with rucaparib 20 µM, 100% = cells with rucaparib alone) was 95.6% (active) and 99.9% (active) and the viability ([6]; at 1.25 µM, OCI-P5x cells, without rucaparib) was 95.1% (active) and 100% (inactive). The viability ([6]; at 5 µM, OCI-C5x cells, with rucaparib 10 µM, 100% = cells with rucaparib alone) was 133% (inactive) and 131% (inactive), the viability ([6]; at 5 µM, OCI-C5x cells, without rucaparib) was 124% (inactive) and 134% (inactive) and the viability ([6]; at 5 µM, OCI-P5x cells, with rucaparib 20 µM, 100% = cells with rucaparib alone) was 84.6% (active) and 98.4% (active). The viability ([6]; at 5 µM, OCI-P5x cells, without rucaparib) was 89.8% (active) and 103% (inactive), the remaining NAD [7] was 10 nM (inactive) and the z-score [8] was -1.09 (inactive) and -0.785 (inactive).
With `COC1=C(OC)C(=O)C(CCCCCCCCCCO)=C(C)C1=O` the outcome [1] was “inactive”, the AC50 [4] was 23.5 µM (active) and the outcome [3] was “inactive”. The fold change [9, 13] was 0.841 (inactive) and 0.881 (inactive) and 0.889 (inactive), the fold change [9, 14] was 1.87 and 0.941 and 1.43 and the cell count [9, 15] was 8540 and 8000 and 9340. For the same compound, the cell count [9, 16] was 10200 and 9080 and 10500, the z-score [10, 17] was -0.358 (inactive) and -0.43 (inactive) and 0.294 (inactive) and the z-score [10, 18] was 0.303 and 0.0167 and -0.141. The remaining NAD [7] was 10 nM (inactive) and the z-score [8] was -1.85 (inactive) and -2.1 (inactive).
For `CCC(=O)O[C@]1(C(=O)SCF)[C@H](C)C[C@H]2[C@@H]3C[C@H](F)C4=CC(=O)C=C[C@]4(C)[C@@]3(F)[C@@H](O)C[C@@]21C`, the outcome [4] was “inactive”, the outcome [2] was “inactive” and the outcome [3] was “inactive”. The fold change [9, 13] was 0.882 (inactive) and 0.864 (inactive), the fold change [9, 14] was 0.631 and 0.861 and the cell count [9, 15] was 6550 and 5840. For the same compound, the cell count [9, 16] was 7420 and 6760, the z-score [10, 17] was 0.444 (inactive) and the z-score [10, 18] was 0.72. For the same compound, the remaining NAD [7] was 10 nM (inactive) and the z-score [8] was 0.435 (inactive).
With `COc1ccc2[nH]cc(CCNC(C)=O)c2c1` the outcome [4] was “inactive”, the outcome [2] was “inactive” and the outcome [3] was “inactive”. For the same compound, the outcome [11] was “inactive”, the z-score [10, 17] was -0.429 (inactive) and 0.313 (inactive) and -0.146 (inactive) and the z-score [10, 18] was -0.494 and 0.0961 and -0.273. The luciferase signal [12] was 68 AU (inactive) and the z-score [8] was 0.52 (inactive) and 0.205 (inactive) and 0.655 (inactive).
